# Test results taken from PubChem BioAssay (NCATS).
# Results filed as inconclusive are left out. Calls of active or inactive are those of the source. The call rests on the fitted dose curve; in most records, active means well fitted cell-killing curve with a large enough effect; inconclusive means small, poorly fitted or top-dose-only effect; inactive means flat fitted curve, though single readings scatter. Bridge positions count the residues as written; N and C are the ends. Square brackets hold non-standard residues; d marks the D form. Side chains are listed from the residue outwards. Peptide text beside a SMILES is read from it. * marks the point of attachment. Phg(4-OMe) = COc1ccc([C@H](N)C(=O)O)cc1; d(aIle) = CC[C@H](C)[C@@H](N)C(=O)O; d(aThr) = C[C@@H](O)[C@@H](N)C(=O)O; NMeF = CN[C@@H](Cc1ccccc1)C(=O)O; Isobutyryl = CC(C)C(=O)*
# Assay: A2780 Cisplatin Sensitive Ovarian Cancer Cell Toxicity qHTS against the NCATS CANVASS Library (AID 1347353); further: nearly all actives have a fitted effect of over 60% in size
# Details: A2780 ovarian cancer viability, ATPLite luminescence, 72 h; series mostly up to 46.1 µM
# Outline: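 A2780 cisplatin-sensitive cells (750 per well) were seeded, left 4 h at 37 °C, then pin-dosed in an 11-point series. After 72 h at 37 °C/5% CO2, viability was measured as ATPLite luminescence.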
# Potency means the concentration at half of the fitted maximal effect.
row,SMILES,Potency
1,O=C1CC2OCC=C3CN4C5CC3C2[C@@H]2N1c1ccccc1[C@]52C[C@@H]4C1=C[C@H]2C3CC4N(CC[C@@]45c4ccccc4N(C1=O)[C@@H]25)C/C3=C/CO (stereo partly specified),7.43 µM (active)
2,CCC(=O)CCCCC[C@@H]1NC(=O)[C@H]2CCCCN2C(=O)[C@H](C(C)C)NC(=O)[C@H](Cc2cn(OC)c3ccccc23)NC1=O,5.26 µM (active)
3,C/C(=C\[C@H](C)C(=O)CCCC1CC(=O)NC(=O)C1)[C@@H]1OC(=O)/C=C/CC/C=C/[C@H](O)[C@@H](O)[C@@H]1C,0.372 µM (active)
4,C=CC(CCCCC)C1C(=O)NC(=O)C1C(=O)C1C(/C=C/C)C=CC2CC(C(=O)O)CC(C)C21 (stereo unspecified),7.43 µM (active)
5,CC[C@H](C)[C@H]1NC(=O)[C@@H](NC(=O)C(C)C)[C@@H](C)OC(=O)[C@H](COC(=O)CNC(C)=O)NC(=O)[C@@H]([C@@H](C)O)NC(=O)[C@H](Cc2ccccc2)N(C)C(=O)[C@H](c2ccc(OC)cc2)NC1=O (Isobutyryl-T[d(aIle)][Phg(4-OMe)][NMeF][d(aThr)]S([Gly-Ac]); ester 1-C),inactive
6,C/C1=C/[C@@H](C)[C@H](O)[C@@H](O)/C=C/CC/C=C/C(=O)O[C@@H]1[C@H](C)C(=O)CCCC1CC(=O)NC(=O)C1,inactive
7,CC(=O)Oc1cc2c(c(OC(C)=O)c1C1CCc3cc(Cl)c(Cl)n31)C(=O)n1c-2cc(Cl)c1Cl (stereo unspecified),11.8 µM (active)
8,O[C@H]1c2ccccc2-c2c3c(cc4c2[C@@H]1NCC4)OCO3,11.8 µM (active)
9,CC(C)=CC[C@H]1C[C@@]2(CC=C(C)C)C(=O)[C@](CC=C(C)C)(C(=O)C(C(=O)c3ccccc3)=C2O)C1(C)C,14.8 µM (active)
10,C[C@]12CC[C@]3(C1)[C@H](CC2=O)C[C@@H](OC(=O)c1ccccc1)[C@H]1[C@](C)(C(=O)O)CCC[C@@]13C,16.6 µM (active)
11,C=C[C@](Cl)(CBr)CCC=C(C)C,20.9 µM (active)
12,C=C1CC[C@@H](Br)C(C)(C)[C@]12CC=C(C)C(=O)C2,inactive
13,C/C(=C\[C@H](C)C(=O)/C=C/CC1CC(=O)NC(=O)C1)[C@@H]1OC(=O)/C=C/CC/C=C/C[C@@H](O)[C@@H]1C,1.18 µM (active)
14,C/C=C1/CN2C3CC1C1C=CC(=O)N4c5ccccc5[C@@]3(C[C@@H]2C2=C[C@H]3C5CC6N(CC[C@@]67c6ccccc6N(C2=O)[C@@H]37)C/C5=C/C)[C@H]14 (stereo partly specified),11.8 µM (active)
15,Oc1ccc(C2Oc3cc(O)c4c(c3[C@@H]2c2cc(O)cc(O)c2)[C@H]2C(c3ccc(O)cc3)c3c(O)cc5c(c3[C@H]2C4c2ccc(O)cc2)[C@H](c2cc(O)cc(O)c2)C(c2ccc(O)cc2)O5)cc1 (stereo partly specified),4.18 µM (active)
16,C=C(C)CC[C@H](Cc1c(O)cc(O)c2c1O[C@H](c1ccc(O)cc1)CC2=O)C(=C)C,23.5 µM (active)
17,COc1cc(/C=C/C(=O)OC[C@@H](Cc2ccc(O)c(OC)c2)[C@@H](COC(=O)/C=C/c2ccc(O)c(OC)c2)Cc2ccc(O)c(OC)c2)ccc1O,9.35 µM (active)
18,C[C@]12CCC[C@](C)(C(=O)O)[C@@H]1CC[C@@]1(C)c3cocc3CC[C@H]21,inactive
19,CC(C)C[C@@H]1c2c(O)c(C=O)c(O)c(C=O)c2O[C@]2(C)C=C[C@@H](C(C)C)C[C@H]12,inactive
20,COc1cc2c(c(O)c1O)C(=O)c1c(coc1C)C2=O,4.69 µM (active)
21,CC[C@H]1[C@H](C)[C@H](c2cc(OC)c(OC)cc2OC)[C@@H](C)[C@H](c2cc(OC)c(OC)cc2OC)[C@@]12C=C(OC)C(=O)C=C2OC,14.8 µM (active)
